Data as given in PubChem BioAssay AID485364 (National Center for Advancing Translational Sciences (NCATS), 2010).
Screen size: about 360,000 compounds; about 11,000 (3.1%) were called active. Roughly 4% stayed inconclusive and do not appear here. The sample holds actives, similar compounds and a random draw of the others, so the mix is not that of the screen. Calls come from the whole dose curve; as a rule, active = well fitted inhibition curve with a large enough effect; inconclusive = small, poorly fitted or top-dose-only effect; inactive = no such curve, though single readings can be large or run the other way.

Target: Schistosoma mansoni thioredoxin glutathione reductase (TGR) (UniProt Q962Y6)
Test: qHTS Assay for the Inhibitors of Schistosoma Mansoni Peroxiredoxins; note: nearly all actives have a fitted effect of over 60% in size
Details: purified TGR, DTNB reduction, TNB absorbance 405 nm; series mostly up to 114 µM; activity change, negative = inhibition: at the top concentration
Summary of the method: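 Kinetic colorimetric format: TGR-catalysed, NADPH-driven DTNB reduction monitored via TNB absorbance. Enzyme dispensed at 20 nM; compound exposure 15 min at room temperature before reaction start.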
% is set by controls: 0 for no effect and ±100 for the full control effect; potency is the fitted concentration of half-maximal effect.

Row | Structure (SMILES) | activity change, negative = inhibition | Potency
1 | CCCC(=O)Nc1cc(C(=O)NCc2ccc(OC)cc2)ccc1S(=O)(=O)c1ccc(Cl)cc1 | 10.6% (inactive) | 
2 | CCS(=O)(=O)c1ncc(N(Cc2ccc(F)cc2)Cc2ccco2)c(C(=O)Nc2cc(C)ccc2C)n1 | -6.61% (inactive) | 
3 | CCC1=Nc2cc(C(=O)NCC(C)c3ccccc3)ccc2Sc2ccc(C)cc21 (centres undefined) | 4.73% (inactive) | 
4 | COc1ccc(OC)c(CNC(=O)CN2C(=O)CCn3nc(-c4cn(C)c5ccccc45)cc32)c1 | -1.65% (inactive) | 
5 | Brc1ccc2c(c1)NC(c1cccnc1)=NC(c1ccccc1)=N2 | -3.69% (inactive) | 
6 | CCc1ccc(CN(C)C(=O)CCc2nnc(-c3ccc(-c4ccccc4)cc3)o2)nc1 |  | 35.5 µM (active)
7 | CCc1ccc(NC(=O)CCCc2nnc3n(CCCOC)c(=O)c4sccc4n23)cc1 | 1.38% (inactive) | 
8 | CN1c2ccc(C=O)c3c(C=O)ccc(c23)N(C)C1(C)C |  | 35.5 µM (active)
9 | C/C(=C\c1ccco1)C1Nc2cccc3cccc(c23)N1 |  | 3.55 µM (active)
10 | O=C(CSc1nc2ccccc2c(=O)n1CCCO)NC1CC1 | 4.65% (inactive) | 
11 | Cc1ccccc1NC(=O)CN1C(=O)C(C)(C)c2ccccc21 | 5.62% (inactive) | 
12 | c1ccc(C2=Nc3cccc4cccc(c34)N2)cc1 |  | 35.5 µM (active)
13 | CCCN(CCC)CCNC(=O)Cn1cnc2sc(C)c(S(=O)(=O)N3CCC(C)CC3)c2c1=O | -0.546% (inactive) | 
14 | CC(C)C12CN3CC(C(C)C)(CN(C1)C3c1ccc(OCc3ccccc3)cc1)C2=O (centres undefined) | 1.3% (inactive) | 
15 | CCOC(=O)c1ccc(-c2ccc(C(=O)Nc3cccnc3)o2)cc1 | 0% (inactive) | 
16 | COc1cc(C2CC(=O)c3cnc(NC(C)=O)nc3C2)cc(OC)c1OC (centres undefined) | -0.421% (inactive) | 
17 | O=C(CCNS(=O)(=O)c1ccccc1C(F)(F)F)NCc1ccc2c(c1)OCO2 | -10.5% (inactive) | 
18 | CC1CCN(C(=O)COC(=O)CCC(=O)c2cccs2)CC1 | -0.877% (inactive) | 
19 | CC1CN(C(=O)N2CCC(C(=O)NCc3cccs3)CC2)c2ccccc2O1 (centres undefined) | 6.75% (inactive) | 
20 | CC(C)CC(NS(=O)(=O)c1ccc2c(c1)oc(=O)n2C)C(=O)NCc1ccccc1Cl (centres undefined) | -2.66% (inactive) | 
21 | O=C(CN1C(=O)COc2ccc(Cl)cc21)Nc1ccc(N2CCOCC2)cc1 | -47.8% (inactive) | 
22 | O=C(CNC(=O)Cc1ccccc1)N=Nc1c(O)[nH]c2ccc(Br)cc12 | -22.3% (inactive) | 
23 | CCC(=O)N1N=C(c2ccc(OC)cc2)CC1c1cn(-c2ccccc2)nc1-c1cccs1 (centres undefined) | 0.702% (inactive) | 
24 | COc1ccc(/C=C2/SC(=O)N(CCCCCC(=O)Nc3ccccc3C(=O)O)C2=S)cc1 | -1.67% (inactive) | 
25 | CCN(CC)S(=O)(=O)c1ccc2c(c1)c(=O)c(C(=O)N1CCN(c3cccc(Cl)c3)CC1)cn2C | -3.45% (inactive) | 
26 | O=S(=O)(Nc1ccc2nc(-c3ccco3)[nH]c2c1)c1ccccc1 |  | 10 µM (active)
27 | O=C(NC(=S)Nc1ccc(NC(=O)c2cccs2)cc1)c1ccc([N+](=O)[O-])cc1 | 1.64% (inactive) | 
28 | COc1ccc(CCNC(=O)C(=O)NCC2CCCN2S(=O)(=O)c2cccs2)cc1OC (centres undefined) | -10.8% (inactive) | 
29 | CSc1oc(-c2cccs2)nc1S(=O)(=O)c1ccc(Br)cc1 | -4.01% (inactive) | 
